Bioassay records: PubChem BioAssay, Broad Institute
The full list was thinned out, with hits kept by preference.
Tgondii IFNg = T. gondii growth inhibition with IFN-gamma, primary screen, cell-based | Toxoplasma gondii growth in IFN-gamma-treated host cells; stronger effect = lower value | activity change, negative = inhibition, % (concentration not given with the values) | hit rate 3.8% among 69,000 | AID 1259416, 2018; in the data active = activity change below about -70%, passing the limit was not always enough;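 note: host cells are HeLa cells infected with Toxoplasma gondii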
Active calls of the source: *; i = inactive.

SMILES | Tgondii IFNg
CCCCNc1nc(C(=O)OCC)nc2ccccc12 | 1
O=C(O)c1ccc(-c2cccc(-n3cccn3)c2)o1 | -45
Cc1ccccc1N1CCN(C(=O)CCC2CCCCN2C)CC1 (centres undefined) | -47
CN1CCCC1CCNC(=O)CC(=O)Nc1ccc(F)c(Cl)c1 (centres undefined) | -47
COc1cccc(-c2ccc3c(c2)O[C@@H](CN(C)Cc2cccnc2)[C@H](C)CN([C@H](C)CO)S3(=O)=O)c1 | -64
COc1ccc(CN(C(=O)c2cc(-c3ccc(C)cc3)on2)C2CCN(C)CC2)cc1 | -76*
Cc1noc(C)c1C(=O)NCc1ccc2c(c1)OCO2 | -40
COCCCN1CC2(CCCCN2C(=O)COC)CC1=O (centres undefined) | 4
CCOC(=O)c1coc(N2CCC3(CC2)C(=O)Nc2ccccc23)n1 | 48
COc1ccc2c(c1)OCC(Cc1ccc(OC)c(OC(C)=O)c1)C2=O (centres undefined) | -84*
O=c1[nH]c2ccccc2nc1/C=C/c1cccs1 | -8
Cc1ccc(CNC2CC3(CCN(CCO)CC3)c3ccccc32)s1 (centres undefined) | -21
CCCS(=O)(=O)N1CCC2(CC1)CN(c1ccccn1)CCO2 | 4
Cc1ccc2ccc3ccc(C)nc3c2n1 | -76*
CC(C)C(=O)N1CC2CN(Cc3ccc[nH]3)CC2C1 (centres undefined) | -2
Cc1ccc2c(c1)c1cccc3c1n2CCN3CCC#N | -103*
CCc1cccc(C)c1NC(=O)Cn1c(=O)cc(C(=O)N2CCCCC2)c2ccccc21 | 16
COc1ccc(-c2nc(C)c(CCNS(=O)(=O)c3cc(Cl)ccc3Cl)s2)cc1 | 410
N#Cc1cccc(-c2ccc(C3[C@@H]4CN(C(=O)C5CCOCC5)C[C@H]3N4)cc2)c1 (some centres undefined) | -10
Cc1cc2nc(CN3CCCC(CCc4ccc(F)cc4F)C3)cc(=O)n2[nH]1 (centres undefined) | -36
CN(Cc1cc(-c2ccccc2)on1)C(=O)CCc1cn2ccccc2n1 | 172
COc1cc([C@@H]2c3cc4c(cc3C(OC3O[C@@H]5COC(C)O[C@H]5[C@H](O)[C@H]3O)C3COC(=O)[C@@H]32)OCO4)cc(OC)c1O (some centres undefined) | -70
Cc1nc(-c2ccc(F)cc2)sc1CCNC(=O)Cc1ccc(F)cc1 | -11
CCCCCOC(=O)Nc1nc(=O)n([C@@H]2O[C@H](C)[C@@H](O)[C@H]2O)cc1F | -53
Cc1cc(CNC(=O)c2cnc(N3CCOCC3)nc2)c2[nH]c(C)c(C)c2c1 | 16
SMILES | Tgondii IFNg
CCCCNC(=O)c1ccc(-c2nc(CN3CCc4ccccc43)c(C)o2)cc1 | -66
Cc1cc(C)c2c(CC(=O)N3CCC[C@]4(CCC(=O)N4)[C@H]3c3ccc(F)cc3)coc2c1 | 0
Cc1noc2ncnc(SCC(=O)c3ccc(Cl)cc3)c12 | 24
COCCN1C(=O)CCc2cc(NS(=O)(=O)c3ccc(F)cc3F)ccc21 | 60
CC(=O)NCCc1csc(-c2cccc(F)c2)n1 | 102
COc1ccc(C(=O)NCc2cnn(Cc3ccccc3)c2)cc1O | 45
Cc1cc2nc(C(C)NC(=O)c3c(-c4cccnc4)noc3C)cc(=O)n2[nH]1 (centres undefined) | i
CC(C)c1ccc2c(c1)CCC1C(C)(CNC(=O)NC(C)(C)C)CCCC21C (centres undefined) | -104*
C[C@@H]1CCCCO[C@@H](CN(C)Cc2ccncc2)[C@H](C)CN([C@H](C)CO)C(=O)c2cc(NS(=O)(=O)c3ccc(Cl)cc3)ccc2O1 | -105*
COC(=O)C1CC23C=CNC4CCC5(c6ccccc6NC15C2C)C43 (centres undefined) | -86*
COCCN1C(=O)CCc2cc(NS(=O)(=O)c3ccc4c(c3)CCC4)ccc21 | -63
CN(C)S(=O)(=O)N1CCC2(CCOCC2COCC2CC2)CC1 (centres undefined) | 1
CCOCCCNC(=S)N1CCC(NC(=O)NC2CCCCC2)CC1 | 8
Cc1cccc(N2CCN(C(c3ccccc3)c3nnnn3Cc3ccco3)CC2)c1C (centres undefined) | -13
Cc1ccc(-c2nc(Cn3nnc(-c4nc(-c5ccccc5Cl)no4)c3C)c(C)o2)cc1 | -25
Cc1ccc(NC(=O)C(=O)NCCc2sc(-c3cccc(F)c3)nc2C)cc1F | 51
CO[C@@H]1CC[C@@H]2[C@H]1OCCN2C(=O)N(C)C | 51
NCC1Cc2c(ccc3cc(-c4ccncc4)ccc23)O1 (centres undefined) | -86*
Cc1ccccc1-c1noc(CCC(=O)NCc2cc(C(C)(C)C)n[nH]2)n1 | -9
O=C1Cc2cc(N3CC(C(=O)O)CC3=O)ccc2N1 (centres undefined) | 1
COc1cc(NC(=O)Nc2ccc(-c3nc(-c4ccc(C)cc4)co3)cc2)cc(OC)c1OC | -39
CCOc1ccc(NC(=O)c2nc(Nc3ccccc3)c3ccccc3n2)cc1 | -38
Cc1cccc(-c2nnc(-c3nc(NCCN4CCCC4)c4ccccc4n3)o2)c1 | -90*
COCC1COCCC12CCN(C(=O)CCc1ccccc1C)CC2 (centres undefined) | -3
CCOc1cccc(C2c3[nH]c4ccccc4c3CCN2C(=O)CCC2CCCC2)c1 (centres undefined) | 125
Cc1occc1C(=O)N1CCOCC2(CCN(Cc3nccn3C)C2)C1 (centres undefined) | -78*
